Molecules are shown by their SMILES. Results filed as inconclusive are left out. Active and inactive are the calls of the source. Calls follow the shape of the dose curve; as a rule, active = well fitted cell-killing curve with a large enough effect; inconclusive = small, poorly fitted or top-dose-only effect, or effect the other way; inactive = no such curve, though single readings can be large or run the other way.
Potency is read from the fitted curve at half-maximal effect.

The assay is described as follows: Quantitative High-Throughput drug screen in 47 multiple myeloma cell lines against the NCATS MIPE library collection: MM1S_ATCC cell viability assay (AID 1918980). Also: nearly all actives have a fitted effect of over 45% in size. The conditions noted are these: MM1S myeloma viability, CellTiter-Glo ATP luminescence, 48 h; series mostly up to 45.8 µM. In a few lines:
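Cells were exposed to library compounds for 48 hours, after which ATP was measured by CellTiter-Glo. Signal was taken as median relative luminescence units.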
On the technique in general: ATP-based viability assays read luminescence as a measure of living cells.
For the compound `CC=C1NC(=O)[C@H]2CSSCCC=C[C@H](CC(=O)N[C@H](C(C)C)C(=O)N2)OC(=O)[C@H](C(C)C)NC1=O`, the Potency is 0.0332 µM (active).

As to `O=c1[nH]nc(Sc2ncc([N+](=O)[O-])s2)n1-c1ccc2c(c1)OCCO2`, the Potency is 2.35 µM (active).

For `CC[C@@]1(O)C(=O)OCc2c1cc1n(c2=O)Cc2cc3cc(O)ccc3nc2-1`, the Potency was 0.0526 µM (active).

On to `COc1ccc(-c2cc3c(C)nc(N)nc3n(C3CCC(OCCO)CC3)c2=O)cn1` (stereo not drawn), for which the Potency was 0.0372 µM (active).

Regarding `CN1CCN(c2cc(C(=O)Nc3ccc4c(c3)-c3c(c(C(N)=O)nn3-c3ccc(F)cc3)CC4)c(Cl)cn2)CC1`, the Potency is 3.32 µM (active).

As to `Cc1cnc(Nc2ccc(F)cc2Cl)nc1-c1c[nH]c(C(=O)N[C@H](CO)c2cccc(Cl)c2)c1`, the Potency is 16.6 µM (active).

Regarding `CN(C)CC=CC(=O)Nc1cc2c(Nc3ccc(F)c(Cl)c3)ncnc2cc1O[C@H]1CCOC1`, the Potency was 5.9 µM (active).

Regarding `CC(C)c1cc(C(=O)N2Cc3ccc(CN4CCN(C)CC4)cc3C2)c(O)cc1O`, the Potency is 0.332 µM (active).

In the case of `Nc1ncnc2c1c(-c1cnc3[nH]ccc3c1)nn2C1CCCC1`, the Potency was 2.96 µM (active).

On to `NC1(Cc2ccc(Cl)cc2)CCN(c2ncnc3[nH]ccc23)CC1`, for which the Potency was 1.87 µM (active).

In the case of `COc1ccc2c(c1)CC[C@@H](CN(C)CC(=O)O)[C@H]2c1ccccc1`, the Potency is 9.35 µM (active).

Consider `Nc1cc(C(F)(F)F)c(-c2cc(N3CCOCC3)nc(N3CCOCC3)n2)cn1`, for which the Potency was 0.235 µM (active).

For the compound `COc1cccc2c(NCc3ccccc3)nc(-n3c(N)nc4ccccc43)nc12`, the Potency is 5.26 µM (active).
